# An excerpt weighted towards active compounds, which were near 3.7% of everything screened.
# TIM10 inh: TIM10 yeast growth inhibition. S. cerevisiae TIM10 strain growth, BacTiter-Glo luminescence, 24 h. inhibition, % at 10 µM. hit rate 1.4% among 330,000. AID 463195;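 active = inhibition of 40% or more at the single tested concentration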;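 note: wild-type TIM10 isogenic control strain grown at permissive 25 °C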
# tim10-1 inh: inhibits growth of tim10-1 mutant yeast; S. cerevisiae tim10-1 ts strain growth, BacTiter-Glo, 24 h; inhibition, % at 20 µM; hit rate 2.2% among 330,000; AID 463190;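 active = inhibition of at least 40%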;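 note: mutant grown at 25 °C; 0% = DMSO wells with yeast and 100% = wells holding no yeast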
# PfHsp90 yeast 2: inhibits growth of yeast expressing Plasmodium falciparum Hsp90. AID 504621. inhibition, % at 9.4 µM. S. cerevisiae expressing PfHsp90, BacTiter-Glo ATP, 48 h; yeast lacking PDR1 and PDR3 efflux regulators. hit rate 0.32% among 310,000;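 active = every replicate shows inhibition above about 80%, whatever the replicate mean, limit read from the data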;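 note: 0% = DMSO neutral controls and 100% = 20 µM radicicol positive controls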
# tim23-1 inh: inhibits growth of tim23-1 mutant yeast. AID 463212. hit rate 1.3% among 330,000. inhibition, % at 20 µM. S. cerevisiae tim23-1 growth, BacTiter-Glo luminescence, 24 h;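 active = growth inhibition of the mutant yeast at or above 50%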;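 note: temperature-sensitive mutant grown at 25 °C; plate controls were DMSO-treated mutant yeast for no effect and medium wells lacking yeast for full effect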
# Rce1 inh: blocks yeast Ras-converting enzyme; calls only; AID 2563; yeast membranes, quenched prenylated peptide cleavage fluorescence; Q03530; hit rate 0.27% among 290,000;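 active = fall in fluorescence gain of 50% or more versus controls, with final raw signal at or below 3038400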;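 note: plate controls were neutral control wells for no effect and wells lacking membranes for full effect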
# Target sequence (Q03530 whole entry, looked up): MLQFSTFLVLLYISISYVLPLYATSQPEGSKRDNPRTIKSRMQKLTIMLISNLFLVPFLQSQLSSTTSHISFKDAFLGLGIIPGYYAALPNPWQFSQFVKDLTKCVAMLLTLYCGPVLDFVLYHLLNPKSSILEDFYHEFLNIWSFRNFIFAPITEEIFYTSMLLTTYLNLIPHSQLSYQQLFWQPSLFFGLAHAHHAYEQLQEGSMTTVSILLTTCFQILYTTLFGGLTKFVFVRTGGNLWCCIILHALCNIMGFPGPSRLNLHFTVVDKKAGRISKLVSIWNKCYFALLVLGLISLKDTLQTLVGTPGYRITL
# tim10-1 conf: confirmation of tim10-1 mutant yeast growth inhibitors | hit rate 56% among 7,400 | S. cerevisiae tim10-1 ts strain growth, BacTiter-Glo, 24 h | inhibition, % at 20 µM | shares compounds with tim10-1 inh | AID 463213;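 active = inhibition of yeast growth at or above a set limit in either of two repeat tests at 20 µM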;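 note: tim10-1 mutant grown at permissive 25 °C to find synthetic lethal compounds; 0% = DMSO yeast wells and 100% = medium wells without yeast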
# tim10 confirm: TIM10 yeast growth inhibition, confirmed; shares compounds with TIM10 inh; S. cerevisiae tim10 strain growth, BacTiter-Glo luminescence, 24 h; inhibition, % at 10 µM; hit rate 63% among 4,600; AID 463215;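 active = inhibition of yeast growth at or above a set limit in either of two replicates at 10 µM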;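 note: this counterscreen used the strain with wild-type TIM10; 0% = yeast with DMSO and 100% = medium wells lacking yeast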
# Numbers without * were called inactive; i = inactive; . = no result given.
SMILES,TIM10 inh,tim10-1 inh,PfHsp90 yeast 2,tim23-1 inh,Rce1 inh,tim10-1 conf,tim10 confirm
CCCCOC(=O)CCn1c(=S)oc2ccccc21,10,11,-11,25,i,.,.
S=C(NCc1ccco1)Nc1ccc(Oc2ccccc2)cc1,46*,45*,23,26,i,28,37*
Cc1noc(C)c1CSc1nnnn1-c1ccc(Cl)cc1,14,20,-32,17,i,.,.
CCC1CCCCN1C(=O)CCc1nnc(Cc2cc(OC)ccc2OC)o1 (configuration not stated),13,7,-3,18,i,.,.
Cc1ccc(Oc2nnc(-c3cccs3)c3ccccc23)cc1C,46*,46*,17,42,i,20,13
S=c1[nH]nc(COc2ccccc2)n1/N=C/c1ccccc1Cl,29,35,-16,24,i,.,.
CCOc1ccc(S(=O)(=O)N2CCN(C(=O)c3ccc(Cl)c(S(=O)(=O)N4CCOCC4)c3)CC2)cc1,.,.,-16,.,.,.,.
O=c1c2cc(F)ccc2sn1-c1ccccc1,47*,45*,-7,38,.,56*,77*
O=[N+]([O-])CC(c1ccc(F)cc1)c1c[nH]c2ccccc12 (configuration not stated),43*,51*,-75,44,i,66*,60*
CCC1(CC)Cc2ccccc2-c2nc(CN(C)C)[nH]c(=O)c21,20,29,-12,38,i,.,.
O=[N+]([O-])c1cccc(NC(=S)NCCc2ccccc2)c1,46*,47*,15,32,i,30*,17
Cc1ccc(N2C(=O)C(Cl)=C(N3CCOCC3)C2=O)c(C)c1,6,6,-7,12,i,.,.
O=c1c(Cl)c(N/N=C/c2ccc(Cl)cc2)cnn1-c1ccccc1,46*,47*,12,15,i,26,9
Cc1cccc(NC(=O)c2cc3n(n2)C(C(F)(F)F)CC(c2ccc4c(c2)OCO4)N3)c1 (configuration not stated),62*,41*,-16,42,i,47*,60*
Cc1cc(C)cc(-n2cnc3cc(C(=O)O)ccc32)c1,10,-3,0,9,i,.,.
COc1ccc(S(=O)(=O)N2CCN(C(=O)C3CC3)CC2)cc1,-9,9,18,12,.,.,.
CC(C)Cn1c(-c2csc3c2CCCC3)n[nH]c1=S,44*,48*,6,40,i,20,40*
Cc1ccc2nc(NC(=O)c3ccc(Cn4cc(Cl)cn4)o3)sc2c1,51*,46*,0,36,i,22,33*
CN(C)S(=O)(=O)N1CCN(c2ccccc2Cl)CC1,6,7,2,20,i,.,.
Cc1ccc2nc(-c3ccncc3)c(NC3CCCC3)n2c1,-2,8,-24,25,i,.,.
COc1ccc(C)cc1NC(=O)COC(=O)c1ccc([N+](=O)[O-])o1,88*,78*,2,45,i,74*,-36
O=C(Nc1nnc(CC2=CCCCC2)s1)c1cccs1,72*,47*,-9,30,i,42*,-27
CCC(C)(C)n1nnnc1C(c1ccc(O)cc1)N1CCc2ccccc2C1 (configuration not stated),23,23,11,10,i,.,.
O=C(O)CC1c2ccccc2C=Cc2ccccc21,11,-2,-11,22,i,.,.
COc1cccc(-c2cc(C(=O)N3CCN(Cc4ccccc4)CC3)no2)c1,42*,44*,9,30,i,30*,46*
O=C(Nc1nc2ccc(Cl)cc2s1)C1CC1,46*,41*,-18,33,i,43*,46*
COc1ccc(C(=O)CCC(=O)NC2=NCCS2)cc1,-5,3,10,-15,i,.,.
N#Cc1cccc2c1-c1ccccc1/C2=N/NC(N)=S,47*,52*,-9,40,i,41*,56*
CC(C)S(=O)(=O)c1csc(NC(=O)Nc2cc(Cl)ccc2Cl)c1Cl,47*,42*,14,21,.,28,41*

# Screens from PubChem.
